# Screening results (PubChem)
# In the library only some 9.3% were active in any assay of this set; here they are far more common.
# Rab9 prom act – activates the Rab9 promoter; Huh7 Rab9 promoter-luciferase reporter, luminescence, 24 h; Potency, µM (top dose mostly 9.22 µM), without a hit: top-dose activation, negative = inhibition, usual class: activators; hit rate 2.8% among 320,000; also: % of control where 0% means no effect; nearly all actives have a fitted effect of over 60% in size
#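 Luciferase signal after 10 min detection reagent at ambient indicates Rab9 promoter upregulation; stably transfected Huh7 cells were treated 24 h with compound in DMSO at 37 °C, 5% CO2.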
# ELG1 DNA repair – inhibitors of ELG1-dependent DNA repair in HEK293T cells. AID 504467. Potency, µM (titrated, usually from 46.1 µM), for the others: top-dose activity change, negative = inhibition, hits mostly inhibitors. HEK293T ELG1-luciferase reporter, luminescence, 16 h; DNA damage induced by 5-fluorouridine. hit rate 2.3% among 330,000; also: % is scaled to controls: 0 for no effect and ±100 for the full control effect; nearly all actives have a fitted effect of over 55% in size
#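 Luminescence from the luciferase reporter, measured 30 min after ONE-Glo reagent at room temperature, was the read-out. Beforehand, 2,000 cells per well were exposed for 16 hr at 37 °C to 5-fluorouridine together with compound or vehicle.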
# ELG1 genotox – induces genotoxicity in HEK293T cells with luciferase-tagged ELG1; HEK293T ELG1-luciferase reporter, luminescence, 16 h; Potency, µM (titrated, usually from 46 µM), without a hit: at the top dose activity change, positive = activation, actives largely listed as activators; hit rate 1.3% among 330,000; AID 504466; also: % of control where 0% means no effect; nearly all actives have a fitted effect of over 60% in size
#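 Screening used a luciferase reporter fused to human ELG1 in HEK293T cells. Luminescence was read on a CCD plate imager after 16 hr exposure and 30 min ONE-Glo incubation.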
# SMN2 splice enh – increases expression of the SMN2 splice variant; hit rate 2.8% among 210,000; AID 1458; Potency, µM (highest dose often 46.1 µM), for inactives: at the top dose activity change, positive = activation, hits mostly activators; HEK293 SMN2-luciferase splicing reporter, luminescence, 30-36 h; also: % of control where 0% means no effect; nearly all actives have a fitted effect of over 55% in size
#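 HEK293 cells carry an SMN2 […]–luciferase reporter in which exon 7 inclusion puts luciferase in frame. Cells were plated 10-12 h before compound addition, then incubated 30-36 h at 37C. ONE-Glo luminescence was read; sodium butyrate at 4.5 mM final served as control.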
# NPC1 prom act – activates the NPC1 promoter | Huh7 NPC1 promoter luciferase reporter, 24 h | Potency, µM (highest dose often 9.22 µM), for inactives: at the top dose activation, hits mostly activators | hit rate 2.4% among 320,000 | AID 485313; also: % of control where 0% means no effect; nearly all actives have a fitted effect of over 60% in size
#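 Huh7 reporter cells (NPC1 promoter driving luciferase) are dosed with compound for 24 h at 37 °C, 5% CO2; luciferase detection reagent is then added and luminescence measured after 10 min at ambient temperature.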
# FLuc counter – counter-screen for miR-21 project: firefly luciferase inhibitors or activators; P08659; purified FLuc, Km substrates, luminescence inhibition; Potency, µM (titrated, usually from 57.5 µM), inactives show at the top dose activity change, negative = inhibition, hits mostly inhibitors; hit rate 6.9% among 360,000; AID 588342;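 also: plate controls were vehicle for no effect and reference inhibitor for full effect; nearly all actives have a fitted effect of over 55% in size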
# Target sequence (P08659 whole entry, looked up): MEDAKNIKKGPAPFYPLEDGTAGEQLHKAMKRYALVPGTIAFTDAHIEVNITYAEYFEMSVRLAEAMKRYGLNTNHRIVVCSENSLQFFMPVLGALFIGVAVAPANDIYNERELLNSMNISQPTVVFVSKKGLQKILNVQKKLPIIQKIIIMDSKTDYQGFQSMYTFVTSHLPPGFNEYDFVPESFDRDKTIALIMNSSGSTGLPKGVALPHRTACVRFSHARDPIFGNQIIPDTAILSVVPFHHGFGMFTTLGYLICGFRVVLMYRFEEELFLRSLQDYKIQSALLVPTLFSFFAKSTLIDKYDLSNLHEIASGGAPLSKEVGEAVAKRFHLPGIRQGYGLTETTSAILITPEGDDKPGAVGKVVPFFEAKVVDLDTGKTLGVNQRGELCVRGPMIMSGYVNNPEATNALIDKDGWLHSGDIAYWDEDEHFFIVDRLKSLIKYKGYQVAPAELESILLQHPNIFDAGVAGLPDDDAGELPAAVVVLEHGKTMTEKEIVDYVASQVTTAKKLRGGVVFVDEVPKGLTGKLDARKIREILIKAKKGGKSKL
#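 Biochemical qHTS of compounds, final roughly 60 µM downward over six points, against 10 nM purified firefly luciferase using Km concentrations of substrates (10 uM D-luciferin, 10 uM ATP) in Tris acetate pH 7.5 buffer; luminescence output.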
# An asterisk follows results filed as active; ? = inconclusive; . = not tested or not shown; [ ] = remark or other dose. Calls follow the shape of the dose curve; as a rule, active = well fitted curve in the direction sought with a large enough effect; inconclusive = small, poorly fitted or top-dose-only effect, or another doubt; inactive = no such curve, though single readings can be large; an effect the other way counts as inactive or inconclusive. Potency is read from the fitted curve at half-maximal effect.
SMILES,Rab9 prom act,ELG1 DNA repair,ELG1 genotox,SMN2 splice enh,NPC1 prom act,FLuc counter
CS/C(N)=N/N=C/c1c(O)ccc2ccccc12,?,?,?,.,-1%,3µM*
COc1ccc2oc(=O)c(C(=O)NCCc3c(C)[nH]c4c(Cl)cccc34)cc2c1,.,.,.,9%,.,6%
CCOC(=O)c1sc(NC(=O)c2ccco2)nc1-c1ccccc1,-6%,-4%,-10%,1%,0%,0%
O=C(N/N=C/c1ccc(Sc2nc3ccccc3[nH]2)o1)c1ccncc1,6%,-11%,-5%,0%,-3%,-10%
CCc1nnc(NS(=O)(=O)c2ccc(NC(=O)OC)cc2)s1,-8%,-7%,3%,-1%,-1%,4%
Cc1cccc(N2CCN(C(=O)c3cccc(S(=O)(=O)N4CCCCC4)c3)CC2)c1C,.,13µM*,-4%,.,.,.
COc1c(Cl)cnn(-c2cccc(C)c2)c1=O,-3%,11%,-1%,.,-11%,2%
Cc1cc2c(c(SCC(=O)Nc3ccc(C)c(C)c3)n1)C(=O)OC2,-2%,12%,2%,-14%,0%,-1%
CCOC(=O)c1sc(-c2cccs2)nc1C,28%,?,1%,17%,10%,17µM*
O=C1c2ccccc2C(O)(Cc2ccccc2)N1Cc1ccco1 (stereo unspecified),6%,16%,-2%,-9%,-1%,-2%
Cc1ccc2nc(-c3ccc(NC(=O)COc4ccccc4)cc3)sc2c1,.,.,.,1.3µM*,.,3µM*
CCOC(=O)C1(CCOc2ccccc2)CCN(Cc2cccc(OC)c2OC)CC1,-7%,12µM*,-1%,.,-5%,-10%
Cc1ccc(OCCn2cnc3cc([N+](=O)[O-])ccc3c2=O)cc1,-1%,21µM*,-9%,-6%,-6%,-4%
CCC(=O)N1CCN(c2ccccc2NC(=O)c2ccc(-c3cccc([N+](=O)[O-])c3)o2)CC1,-2%,9.2µM*,-6%,-9%,0%,-13%
CCOC(=O)Cc1csc(NC(=O)c2csc3c2CCCC3)n1,-6%,-10%,-5%,-35%,-2%,4.8µM*
CC1CCCCN1C(=O)c1cc(-c2ccc(Br)cc2)on1 (stereo unspecified),.,.,.,8%,.,?
COc1ccc(-c2cc(C(F)(F)F)n3nc(C(=O)Nc4cc(Cl)cc(Cl)c4)cc3n2)cc1,.,.,.,-28%,.,-3%
CC1CCN(C(=O)c2ccc(NC(=O)c3cccs3)cc2)CC1,0%,-3%,2%,.,-2%,?
COC(=O)C1C(=O)c2c([nH]c(C(=O)OC3CCCC3C)c2C)CC1C (stereo unspecified),1.4µM*,?,4.6µM*,11µM*,1.6µM*,2.4µM*
O=C(Nc1ccc2c(c1)OCO2)c1ccc(Br)c(S(=O)(=O)N2CCCC2)c1,0%,21µM*,-10%,-59%,-6%,?
CC(C)(C)C1CCC(OC(=O)c2ccncc2)CC1 (stereo unspecified),4%,5%,1%,10%,-23%,?
Cc1ccccc1-c1nc(C#N)c(N2CCC(C)CC2)o1,22%,?,9%,.,5%,24µM*
O=[N+]([O-])c1cccc(-c2ccc(/C=N/NC(=S)Nc3cccc(F)c3)o2)c1,-1%,?,-1%,.,-12%,-2%
O=C(Nc1nc2ccccc2[nH]1)C1CCCC1,1.3µM*,?,?,11µM*,1.6µM*,15µM*
Cc1ccc2c(CN3CCN(S(=O)(=O)c4ccc5c(c4)OCCO5)CC3)cc(=O)oc2c1C,-17%,15µM*,-9%,-65%,-17%,5%
SMILES,Rab9 prom act,ELG1 DNA repair,ELG1 genotox,SMN2 splice enh,NPC1 prom act,FLuc counter
Cc1ccnc(NC(=O)CNC(=O)c2sc3ccccc3c2Cl)c1,28%,?,10µM*,.,28%,12µM*
CC(=O)c1cccc(S(=O)(=O)N(C)C2CCN(C)CC2)c1,-1%,19%,1%,2%,-6%,-2%
COc1ccc(NC(=O)CS(=O)c2ccccc2Cl)cc1 (stereo unspecified),0%,29%,15%,.,2%,-1%
COc1cc(C(CC(=O)N2CCN(c3ccccc3)CC2)c2c(OC)cc(OC)c3ccc(=O)oc23)cc(OC)c1OC (stereo unspecified),-10%,12%,0%,.,-3%,0%
O=c1cc(O)c(-c2cccc(Cl)c2)c(Cl)[nH]1,-4%,3%,-6%,-2%,-3%,0%
CC1CN(c2nc3ccccc3nc2SCC(=O)Nc2ccc(F)cc2)CC(C)O1 (stereo unspecified),-3%,16µM*,-7%,.,-7%,-2%
COC(=O)c1cc(-c2ccc(C)cc2)n[nH]1,?,?,?,.,16%,24µM*
Cc1cc2c(NC(=O)Nc3ccccc3)cccc2nn1,1%,?,?,.,-2%,-15%
COc1ccc(C(=O)Nc2ccc(S(=O)(=O)NC(C)(C)C)cc2)cc1[N+](=O)[O-],-8%,?,-1%,-3%,-5%,-2%
CCCCNC(=S)NCC(c1ccccc1)c1c[nH]c2ccccc12 (stereo unspecified),-2%,-28%,-8%,.,0%,0%
O=C(Nc1ccc(C(=O)N2CCN(c3ccc(Cl)cc3)CC2)cc1)c1nsc2ccccc12,.,.,.,.,.,1.1µM*
COc1ccc(Nc2ncnc3ccccc23)cc1,2.8µM*,-5%,14%,11µM*,3.2µM*,15µM*
COc1ccc(C(=O)Nc2ccc(S(=O)(=O)NC(C)=O)cc2)cc1,-4%,12%,-3%,4%,-1%,?
C(#CC1CCCCC1)c1ccc2c(c1)COc1c3ccccc3nn1-2,?,?,19%,.,?,4.8µM*
CC(C)c1ccc2oc(-c3ccc(NC(=O)c4cc5ccccc5o4)cc3)nc2c1,.,.,.,-23%,.,-2%
c1ccc2[nH]c(NCc3ccc4c(c3)OCO4)nc2c1,?,?,?,.,?,3.4µM*
CCc1cccc(CC)c1NC(=O)Cn1nnc2sc(-c3ccccc3)cc2c1=O,.,.,.,0%,.,-7%
Cc1c(-c2cc(C(=O)O)c3ccccc3n2)cnn1C,-1%,-12%,-4%,13%,-4%,-19%
COc1ccc(N/C=C/C(=O)c2sc(-c3ccccc3)nc2C)cc1,-2%,-18%,-6%,-14%,-2%,6.7µM*
COCCN(C(=O)CNC(=O)c1ccco1)C(C(=O)NC1CCCC1)c1ccc(OC)cc1 (stereo unspecified),3%,14%,-2%,.,2%,-3%
COc1cccc(/C=C/c2nc3ccccc3c(=O)n2-c2ccc(C)c(C)c2)c1OC,.,.,.,.,.,6%
COc1ccc(-c2cc(C(=O)OCC(=O)NC(C)(C)C)c3ccccc3n2)cc1,15%,-2%,-4%,6%,10%,12µM*
COc1ccc(Nc2nc(-c3cccs3)nc3ccccc23)cc1,-6%,?,-7%,-23%,0%,?
